In PubChem BioAssay AID1159580 (chemical genetic matrix, 2015):
Screen size: about 5,500 compounds; about 2,000 (36%) were called active. Not shown: some 18% with an inconclusive outcome. Cut-off read from the data, not from the text of the source: active = normalized growth mostly below about 0.91 (no sharp cut-off); inconclusive = no clear call, values can overlap the other calls; inactive = mostly above about 0.92. This is one part of the list.

Assay: chemical genetic growth profiling, strain panel (AID 1159580);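 note: tested at 20 µM; growth read once vehicle control cultures reached saturation at 30 °C; 1 = growth at the plate median or of vehicle wells; lower values mean less growth of the strain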
Settings: growth OD

Measured: normalized growth

CC(C)CC1NC(=O)NC1=O (stereo not drawn)
inactive: S. cerevisiae deletion strains, locus YAL013W, strain DEP1, active compounds read low 1.02 | S. cerevisiae deletion strains, locus YBR229C, strain ROT2, active compounds read low 1.01 | S. cerevisiae deletion strains, locus YDL101C, strain DUN1, active compounds read low 1 | S. cerevisiae deletion strains, locus YDL134C, strain PPH21, active compounds read low 1.05 | S. cerevisiae deletion strains, locus YDR150W, strain NUM1, active compounds read low 1.01 | S. cerevisiae deletion strains, locus YEL061C, strain CIN8, active compounds read low 1.02 | S. cerevisiae deletion strains, locus YGR078C, strain PAC10, active compounds read low 1.01 | S. cerevisiae deletion strains, locus YGR229C, strain SMI1, active compounds read low 1.01 | S. cerevisiae deletion strains, locus YHR030C, strain SLT2, active compounds read low 1.04 | S. cerevisiae deletion strains, locus YHR087W, strain rtc3, active compounds read low 1.02 | S. cerevisiae deletion strains, locus YJR043C, strain POL32, active compounds read low 1.01 | S. cerevisiae deletion strains, locus YJR075W, strain HOC1, active compounds read low 1.02 | S. cerevisiae deletion strains, locus YLR039C, strain RIC1, active compounds read low 1 | S. cerevisiae deletion strains, locus YLR058C, strain SHM2 (second series), active compounds read low 0.998 | S. cerevisiae deletion strains, locus YLR085C, strain ARP6, active compounds read low 1.07 | S. cerevisiae deletion strains, locus YLR262C, strain YPT6, active compounds read low 1 | S. cerevisiae deletion strains, locus YML094W, strain GIM5, active compounds read low 1.03 | S. cerevisiae deletion strains, locus YMR219W, strain ESC1, active compounds read low 1.01 | S. cerevisiae deletion strains, locus YMR263W, strain SAP30, active compounds read low 1.01 | S. cerevisiae deletion strains, locus YMR307W, strain GAS1, active compounds read low 1.02 | S. cerevisiae deletion strains, locus YNL153C, strain GIM3, active compounds read low 1.01 | S. cerevisiae deletion strains, locus YNL298W, strain CLA4 (second series), active compounds read low 0.984 | S. cerevisiae deletion strains, locus YNL322C, strain KRE1, active compounds read low 1.02 | S. cerevisiae deletion strains, locus YNR030W, strain Alg12, active compounds read low 1.02 | S. cerevisiae deletion strains, locus YPL055C, strain LGE1, active compounds read low 1.07 | S. cerevisiae deletion strains, locus YPL241C, strain CIN2, active compounds read low 1.02 | S. cerevisiae deletion strains, locus YPR135W, strain CTF4, active compounds read low 1.13 | S. cerevisiae strains, strain wild type, active compounds read low 1.02
